This is an account of results in the supplement of paper PMC4894684.

Counter-ions that a name gives are not always drawn. ± gives the standard deviation of the averaged measurements.

The subject of this experiment is Toxoplasma gondii RH (in HFF). The experiment is described as follows: parasite growth relative to the screen mean (all compounds = 100%); higher = less inhibition of parasite growth. The conditions noted are these: 5 µM; 72 h; oxygen 21 %. The procedure, abridged:
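Each value is parasite growth expressed against the screen mean, averaged over two screens, where the mean of all compounds = 100%. The screen used 5 µM final compound on confluent human foreskin fibroblasts infected with RH β-Gal–GFP Toxoplasma (MOI 1:5) within 2 h and grown 72 h at 21% O2. Parasite number was measured by a CPRG β-Gal assay against in-plate standard curves.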
The compound `Cn1cc(C(=O)C(=O)N[C@H]2CN3CCC2CC3)c2ccccc21` yielded a parasite growth of 96.5 ± 6.7%. For `CCCN1CCC[C@@H]2Cc3n[nH]cc3C[C@H]21` [(-)-Quinpirole hydrochloride] the value was 143.8 ± 1.3%. For `CCC(Oc1ccc(Cl)cc1)C(=O)OC1C[C@H]2CC[C@@H](C1)N2C` (stereo partly specified) [SM-21 maleate] the value was 95.2 ± 2.9%; for `CN1CCN(c2ccc3ccccc3n2)CC1` [N-Methylquipazine dimaleate], 111 ± 14%; for `COC(=O)[C@@H](N)CCCNC(=N)N[N+](=O)[O-]` [L-NAME hydrochloride], 81.5 ± 24%. Turning to `C[C@H](Cc1ccc(OCC(=O)O)cc1)NC[C@H](O)c1cccc(Cl)c1`, the parasite growth came out at 90.6 ± 30%. For `CCOC(=O)c1cncn1[C@H](C)c1ccccc1` [Etomidate] the value was 114 ± 17%; for `N[C@@]1(C(=O)O)CC[C@@H](C(=O)O)C1`, 111 ± 27%. With `O=C1CCCN1CC#CCN1CCCC1` [Oxotremorine sesquifumarate], the parasite growth came out at 92 ± 32%. The same measure for `CC[C@@H](CO)NC(=O)[C@@H]1C=C2c3cccc4[nH]cc(c34)C[C@H]2N(C)C1` [Methylergometrine maleate]: 177 ± 41%; for `O=C(O)c1nn(Cc2ccc(Cl)cc2Cl)c2ccccc12` [Lonidamine]: 77.9 ± 20%; for `COc1cc2c(cc1OC)C1CC(=O)C(CC(C)C)CN1CC2` (stereo unspecified) [Tetrabenazine]: 132 ± 1.5%. For `O=C(N[C@H]1CN2CCC1CC2)c1ccc(Cl)cc1` the value was 146 ± 25%; for `C[N+](C)(C)CC#CCN1CCCC1=O` [Oxotremorine M], 172 ± 41%; for `Cc1ccc(C[N+](C)(C)C)o1` [5-Methylfurmethiodide], 100 ± 6.6%. The compound `CCOC(=O)c1ncn2c1[C@@H]1CCCN1C(=O)c1cc(OC)ccc1-2` came in with a parasite growth of 93.9 ± 12%.
